Compound activity: PubChem BioAssay, National Center for Advancing Translational Sciences (NCATS)
Rows were chosen to be rich in hits. Some 11% of all compounds tested hit in one or more screens of this group.
AMA1-RON2 inh = qHTS for Inhibitors of AMA1-RON; Towards Development of Antimalarial Drug Lead: Primary Screen | Plasmodium falciparum AMA1 (3D7) - RON2 peptide interaction | AlphaScreen AMA1-biotinylated RON2 peptide binding | Potency, µM (titrated, usually from 58.2 µM), for inactives: at the highest dose activity change, negative = inhibition, usual class: inhibitors | 0.2% of 360,000 active | AID 720542, 2013;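 also: 0% = vehicle wells and -100% = peptide control; nearly all actives have a fitted effect of over 45% in size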
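AMA1 (3D7) with his tag at 25 nM final met compounds first, then biotinylated RON2 peptide at 25 nM; detection used donor plus acceptor beads, 10 µg/mL apiece, read by AlphaScreen after 30 min at room temperature.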
HCV inhibitor = qHTS Assay for Inhibitors of Hepatitis C Virus (HCV); Huh7.5.1 HCVcc-Cre infection, luciferase reporter, 44 h; 3.4% of 340,000 active; Potency, µM (doses to about 41.8 µM), without a hit: top-dose activity change, negative = inhibition, most hits filed as inhibitors
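Antiviral activity was scored by luciferase reporter output from cells infected with HCVcc-Cre (~0.5 moi) in presence of compound, 44 h infection period, cells seeded 1,000/well 4 h prior.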
Pf growth 48h = Primary qHTS for delayed death inhibitors of the malarial parasite plastid, 48 hour incubation; Potency, µM (highest dose often 28.7 µM), for the others: top-dose activity change, negative = inhibition, hits mostly inhibitors; P. falciparum luciferase growth in erythrocytes, 48 h; 5.9% of 310,000 active
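Here the parasites carry a stable luciferase gene and grow inside erythrocytes in Albumax-based RPMI medium with compound for one erythrocytic cycle. Activity is scored as loss of luminescent signal.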
Pf growth 96h = Primary qHTS for delayed death inhibitors of the malarial parasite plastid, 96 hour incubation; AID 504834, 2011; 6.9% of 320,000 active; Potency, µM (top dose mostly 28.7 µM), for inactives: top-dose activity change, negative = inhibition, hits mostly inhibitors; P. falciparum luciferase reporter growth, 96 h
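P. falciparum expressing integrated firefly luciferase, in erythrocytes at 2% hematocrit, 0.05% parasitemia, incubated with compounds 96 h at 37 C, 5% CO2. Growth inhibition read as loss of luminescence; two-generation exposure targets delayed-death apicoplast inhibitors.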
Numbers without * were called inactive; i = inactive; ? = inconclusive; . = not tested or not shown; [ ] = dose if it differs, or a comment. Calls follow the shape of the dose curve; as a rule, active = well fitted curve in the direction sought with a large enough effect; inconclusive = small, poorly fitted or top-dose-only effect, or another doubt; inactive = no such curve, though single readings can be large; an effect the other way counts as inactive or inconclusive. Unless noted, % is scaled to controls: 0 for no effect and ±100 for the full control effect; potency is read from the fitted curve at half-maximal effect.

SMILES | AMA1-RON2 inh | HCV inhibitor | Pf growth 48h | Pf growth 96h
CCN(CC)S(=O)(=O)c1ccc(Cl)c(NC(=O)c2ccc(C#N)cc2)c1 | -4% | ? | -18% | -7%
Cc1ccc(CSCCNS(C)(=O)=O)cc1 | -6% | 10% | 20% | .
CS(=O)(=O)N(CC(=O)N1CCN(Cc2ccccc2)CC1)c1cccc([N+](=O)[O-])c1 | -2% | -1% | ? | 2.9µM*
Cc1ccc(-c2c[n+](CC(=O)Nc3nc(-c4ccc(F)cc4)cs3)c3n2CCC3)cc1 | -2% | ? | ? | 3.7µM*
CCOCCc1nn2c(=O)cc(CSCC(=O)Nc3cc(C)cc(C)c3)nc2s1 | -4% | 0% | 2% | -9%
O=S(=O)(NCc1ccccc1F)c1cccc(S(=O)(=O)N2CCOCC2)c1 | -2% | 18% | 8.3µM* | 63%
Oc1ccc(Cl)cc1CNCc1cccc2ccccc12 | 78% | 4% | 0.41µM* | 0.93µM*
CC(C)[C@H](NS(=O)(=O)c1cccc(C(F)(F)F)c1)C(=O)OCC(=O)NC(=O)NCc1ccco1 | -7% | 11µM* | . | .
CN1C(=O)C(CC(=O)NCCc2ccccc2)N(NC(=O)c2ccc(Cl)cc2)C1=S (stereo unspecified) | 66% | -8% | ? | -15%
CCn1c(SCC(=O)NC2CCCCC2)nc2ccccc2c1=O | 4% | 3% | 52% | 12µM*
C(=N\Nc1nc(Nc2ccccc2)nc(Nc2ccccc2)n1)/c1cccnc1 | 31% | ? | 3.3µM* | -2%
CCn1c(SCC(=O)N2CCC(C)CC2)nnc1-c1ccco1 | 4% | 21% | -9% | -4%
CNCCOc1ccccc1-c1ccccc1 | -18% | -15% | . | -15%
O=C1NC[C@H](CCCCN2C[C@H](Cc3ccc(O)cc3)N(CCc3ccc(O)cc3)C(=O)C2=O)N(CCc2ccccc2)C1=O | -2% | . | . | .
CCN(CC)CCNC(=S)NC(=O)c1cn(-c2ccccc2)nc1-c1ccc(OC)cc1 | 20% | 22µM* | ? | -6%
CCCCN1C(=O)C(CC(=O)NCCCN(C)C)CC(C(=O)N(C(C)C)C(C)C)=C1C (stereo unspecified) | 8% | . | . | .
COc1ccc(Cl)cc1NC(=O)CN(C)C(=O)c1cc(=O)c2ccccc2o1 | -13% | -20% | 12µM* | ?
CC1=CC(C)(C)N(S(=O)(=O)c2ccc(C)cc2)c2ccccc21 | -1% | -1% | . | 10µM*
CCN(CC)CC(C)CNC(=O)CN1C(=O)CSc2ccc(S(=O)(=O)N3CCOCC3)cc21 (stereo unspecified) | -4% | 4% | -8% | 13µM*
CCNC(=O)/C(C#N)=C/c1c(N2CCCCCC2)nc2c(C)cccn2c1=O | 6% | ? | ? | 13µM*
CCN(CC)S(=O)(=O)c1ccc(-c2nnc(SCc3nnc(-c4ccccc4)o3)o2)cc1 | 5% | -4% | 0% | 3.7µM*
COCCCN1CC(=O)N2C(c3cccc(C)c3)c3[nH]c4ccccc4c3C[C@H]2C1=O (stereo partly specified) | 0% | 16% | 9.3µM* | ?
CC(=O)N(CC(O)CN(C(C)=O)c1c(I)c(C(=O)NC[C@@H](O)CO)c(I)c(C(=O)NC[C@@H](O)CO)c1I)c1c(I)c(C(=O)NC[C@@H](O)CO)c(I)c(C(=O)NC[C@@H](O)CO)c1I | . | . | 5%[12.8 µM] | 7%[12.8 µM]
CC(C)c1ccc(NC(=O)c2snc3ccc(Cl)cc23)cc1 | -13% | ? | 63% | -94%
COCCCN1CC(=O)N2C(c3cccc(OC)c3OC)c3[nH]c4ccccc4c3C[C@H]2C1=O (stereo partly specified) | -6% | -7% | 9.3µM* | 12µM*
SMILES | AMA1-RON2 inh | HCV inhibitor | Pf growth 48h | Pf growth 96h
Cc1cc(NC(=O)CN2C(=O)CC(c3ccco3)Sc3ccccc32)no1 (stereo unspecified) | -9% | 35µM* | ? | 12µM*
CNc1ccccc1-n1ccc(-c2ccccc2)n1 | ? | ? | 39% | .
Oc1cccc(Nc2c3ccccc3nc3ccccc23)c1 | -6% | ? | ? | -11%
CCc1cc(C(=O)Nc2cc(S(=O)(=O)N(CC)CC)ccc2N2CCOCC2)sc1C | 8% | ? | ? | 9.3µM*
CCOC(=O)N1CCC(Nc2ncnc3c2cnn3-c2ccc(C)cc2C)CC1 | 8% | 7.1µM* | 0% | -28%
O=C(c1ccccc1-c1ncc[nH]1)N1CCc2c([nH]c3ccccc23)C1c1ccccn1 (stereo unspecified) | ? | 11% | 12µM* | 16%
O=C(N/C(=C\c1ccco1)C(=O)N1CCOCC1)c1ccc([N+](=O)[O-])cc1 | 5% | 9% | 15% | 4.7µM*
CC(=O)Nc1ccc(S(=O)(=O)N(C)c2ccc(OCCOc3ccccc3F)cc2)cc1 | 3% | 10µM* | . | .
COc1ccc(/C=N/NC(=O)c2cccc(O)c2)cc1Cn1nc(C)c([N+](=O)[O-])c1C | -3% | ? | ? | i
CC12CC(NC(=O)N1c1cccc(C(=O)NCc3ccccc3)c1)c1ccccc1O2 (stereo unspecified) | . | . | ? | -4%
COc1ccc(Cl)cc1NC(=O)CN(C)C(=O)Cc1ccc(-c2ccccc2)cc1 | -1% | -9% | ? | ?
COc1ccc(/C(C)=N/Nc2ccc(C(=O)O)cc2)c(OC)c1 | -20% | 33% | 191% | 200%
CCc1ccc(C(=O)COC(=O)c2ccccc2OC)cc1 | 9% | 10% | 75% | -24%
COc1ccc(C(=O)CN2CCCCC2)cc1 | 11% | 9% | 37% | 17%
CC(C)/C=C/C(=O)N1CCCC(N2CCN(c3ccccc3F)CC2)C1 (stereo unspecified) | -2% | -12% | -2% | ?
CC(=O)c1ccc(-n2c(CCC(=O)O)ccc2-c2ccc(Br)cc2)cc1 | -8% | 2% | 10% | 14%
CCOc1ccc(C(C)NC(=S)NC2CCCCC2)cc1OCC (stereo unspecified) | 0% | ? | 0.083µM* | ?
Cc1[nH]c2ccccc2c1C(=O)C(=O)N(C)C1CCCCC1 | -2% | 2% | 2.6µM* | 2.6µM*
COc1ccccc1OCC(=O)Nc1ccc(O)cc1C(=O)O | -1% | 12% | . | 21%
COc1ccc(/C(C)=C(\C#N)C(=O)OC(C)C)cc1OC | 1% | -4% | -8% | 12%
CCc1cccc(NS(=O)(=O)c2ccc3c(c2)oc(=O)n3C)c1 | -5% | -25% | 2% | .
